According to PubChem BioAssay (Tox21):
Results filed as inconclusive are left out. Calls of active or inactive are those of the source. Calls come from the whole dose curve; as a rule, active = well fitted cell-killing curve with a large enough effect in the repeat runs; inconclusive = weak or mixed curves, or effect the other way; inactive = flat fitted curve, though single readings scatter.

test: qHTS RealTime-Glo MT Cell Viability Assay in HEK293 cells - 0 hour (AID 1224880); details: RealTime-Glo luminescence; series mostly up to 76.8 µM; activity change, negative = cytotoxicity: at the top concentration; note: top concentration of the series differs between compounds; nearly all actives have a fitted effect of over 45% in size
Excerpt: U.S. Tox21 Program National Center for Advancing Translational Sciences [NCATS] NIH Chemical Genomics Center [NCGC] U.S. Environmental Protection Agency [EPA] National Institutes of Environmental Health Sciences [NIEHS] National Toxicology Program [NTP] U.S. Food and Drug Administration [FDA] Tox21 Assay Overview: Measure of cell viability is critical in the cell-base assay. Analysis of cell viability is necessary for the characterization of cell responses to cytotoxic drugs and environmental stress. A RealTime-Glo MT Cell Viability Assay to monitor cell viability in real time of continues cell culture during 40 hours of compound treatment was used to screen Tox21 10K library compounds in Hek293 cells. The RealTime-Glo MT Cell Viability Assay is a nonlytic, homogeneous, bioluminescent method to measure cell viability in real time using a simple, plate-based method. The assay involves adding NanoLuc luciferase and a cell-permeant prosubstrate to cells in culture. Viable cells reduce the proprietary prosubstrate to generate a substrate for NanoLuc luciferase. This substrate diffuses from cells into the surrounding culture medium, where it is rapidly used by the NanoLuc Enzyme to produce a luminescent signal. The signal correlates with the number of viable cells, making the assay well suited for cytotoxicity studies.
Tox21 Assay Protocol Summary: The mixture of Hek293 cell suspension and reagents were dispensed at 600cells/6 ul/well in 1536-well tissue culture treated black solid bottom plates using a Multidrop dispenser. After the assay plates were incubated at a 37 C/5% CO2 incubator for 5 hours, 23 nL of compounds dissolved in DMSO, positive and negative controls was transferred to the assay plate by a pintool work station. The plates were incubated at 37 C for 40 hours. The luminescence intensity were measured at 0h, 8h, 16h, 24h, 32h and 40h time points using ViewLux plate reader during compound treatment.
% is set by controls: 0 for no effect and ±100 for the full control effect.

Compound	activity change, negative = cytotoxicity	Potency
CCOCCn1c(C2CCN(CCc3ccc(C(C)(C)C(=O)O)cc3)CC2)nc2ccccc21	-1.73% [at 35.3 µM] (inactive)	–
OCCSc1ccccc1	21% (inactive)	–
NC(=O)N(O)[C@@H]1COc2cc(OCc3ccccc3)ccc21	-12.2% (inactive)	–
O=C(Nc1ccc([N+](=O)[O-])cc1)Nc1ccc([N+](=O)[O-])cc1	5.04% [at 35.3 µM] (inactive)	–
CC(C)(C)C(=O)O	9.78% (inactive)	–
CC(=O)[C@H]1CC[C@H]2[C@@H]3C=CC4=CC(=O)CC[C@@]4(C)[C@@H]3CC[C@]12C	-1.77% [at 35.3 µM] (inactive)	–
C=CC(C)(C)CC(=O)OC	2.43% (inactive)	–
CC(COc1ccc(C(C)(C)C)cc1)OS(=O)OCCCl (stereo not given)	4.23% (inactive)	–
CC(C)(CCl)c1ccccc1	1.88% (inactive)	–
CCCc1c(OCCCOc2ccc(OCC(=O)O)cc2)ccc(C(C)=O)c1O	-5.79% (inactive)	–
O=[N+]([O-])c1cccc(S(=O)(=O)NCCNS(=O)(=O)c2cccc([N+](=O)[O-])c2)c1	18.7% [at 35.3 µM] (inactive)	–
CC1=C(/C=C/C(C)=C\C=C\C(C)=C\C(=O)O)C(C)(C)CCC1	-2.08% (inactive)	–
COC(=O)Nc1nc2ccc(C(=O)c3cccs3)cc2[nH]1	-0.818% [at 35.3 µM] (inactive)	–
Cc1ccc(Nc2nccc(N(C)c3ccc4c(C)n(C)nc4c3)n2)cc1S(N)(=O)=O	2.56% [at 35.3 µM] (inactive)	–
C/C=C(\C)C(=O)OCCC(C)CCC=C(C)C (stereo not given)	3.99% (inactive)	–
O=C(c1ccc(O)cc1)c1ccc(Cl)cc1	4% (inactive)	–
CC(C)(C)CC(C)(C)c1ccc(OCCO)cc1	0.375% (inactive)	–
NC(=O)N(O)[C@@H]1C=C[C@H](Oc2cccc(Oc3ccc(F)cc3)c2)C1	6.33% (inactive)	–
CC1=CC(O)CC(C)(C)C1 (stereo not given)	2.55% (inactive)	–
CCCCC(CC)C(=O)OCCOCCOCCOCCOC(=O)C(CC)CCCC (stereo not given)	4.38% (inactive)	–

Compound	activity change, negative = cytotoxicity	Potency
Oc1cc(O)c(Cl)cc1Cl	2.88% (inactive)	–
CC1CC(=O)NN=C1c1ccc(NCC(C)(C)NCC(O)COc2cc(Cl)ccc2C#N)cc1 (stereo not given)	18.9% [at 35.3 µM] (inactive)	–
CC1=NN(c2ccc(C(=O)O)cc2)C(=O)C1	4.61% (inactive)	–
CCC1(C)CC(=O)NC1=O (stereo not given)	-2.36% [at 35.3 µM] (inactive)	–
CO/N=C1\CN(c2nc3c(cc2F)c(=O)c(C(=O)O)cn3C2CC2)CC1CN (stereo not given)	-5.87% [at 35.3 µM] (inactive)	–
CCCCCCCCCCCCCCC[C@H](O)[C@@H](N)CO	2.88% [at 35.3 µM] (inactive)	–
C[C@@H]1C[C@H]2[C@@H]3CCC4=CC(=O)C=C[C@]4(C)[C@@]3(F)[C@@H](O)C[C@]2(C)[C@H]1C(=O)CO	-23.1% [at 35.3 µM] (inactive)	–
O=C(NCCCN1CCOCC1)c1ccc(Cl)cc1	10.4% [at 35.3 µM] (inactive)	–
CCCCCCOC(=O)CCCCCCCC(=O)OCCCCCC	-1.73% (inactive)	–
Cc1cc(O)c(C(C)C)cc1Cl	–	inactive
CC(C)CCCC(=O)O	-10.1% (inactive)	–
CNC(=S)NC	-1.22% (inactive)	–
O=C(OCCOCCO)c1ccccc1Nc1cccc(C(F)(F)F)c1	23.5% [at 35.3 µM] (inactive)	–
CC(C)C(OC(=O)c1ccccc1)C(C)(C)COC(=O)c1ccccc1 (stereo not given)	0.965% (inactive)	–
CC(CCc1ccc2c(c1)OCO2)NN (stereo not given)	5.26% [at 35.3 µM] (inactive)	–
[O]=[Bi]	1.4% [at 6.97 µM] (inactive)	–
CC[C@@H]([C@H](C)O)n1ncn(-c2ccc(N3CCN(c4ccc(OC[C@@H]5CO[C@@](Cn6cncn6)(c6ccc(F)cc6F)C5)cc4)CC3)cc2)c1=O	2.93% [at 35.3 µM] (inactive)	–
CCn1cc(C(=O)O)c(=O)c2cc(F)c(N3CCNCC3)nc21	0.811% [at 35.3 µM] (inactive)	–
CCCCC1C(=O)N(c2ccccc2)N(c2ccc(O)cc2)C1=O (stereo not given)	-24.6% [at 35.3 µM] (inactive)	–
Cc1ccnc2ccccc12	-0.47% (inactive)	–
